Reference: PubChem BioAssay (EPA / NIEHS)
Records with an inconclusive call do not appear. Calls of active or inactive are those of the source. How the source made its calls: active means hit-call score of the fitted dose curve at least 0.9, where 1 is the maximum; inconclusive means response in the unintended direction; inactive means score below 0.9.

Assay: ACEA_ER_AUC_viability: ACEA Biosciences xCELLigence Real-Time Cell Analysis on Estrogen Receptor Agonism for Viability (AID 2283782);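 further: hit means loss of impedance signal meaning reduced cell growth or viability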
Outline: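 Continuous-exposure impedance cell analysis uses T-47D cells in charcoal-stripped serum, eight 1:4 dilutions topping at 100 uM final, biological duplicate. Area under the growth curve at 80 h is fitted against DMSO baseline.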

SMILES	outcome	AC50
C=C(C)OC(C)=O	inactive	
CC=C(C)C(C)=O	inactive	
CC(C)OC(=O)c1ccccc1	inactive	
CC(C)CCOCc1ccccc1	inactive	
CCCCCCCCCC[N+](C)(CCCCCCCCCC)CCC[Si](OC)(OC)OC		17 µM (active)
CC(=O)c1ccccc1O	inactive	
C=CC(=O)OCCCCCCCCCC	inactive	
CCCCOC(=O)C(C)CC (centres undefined)	inactive	
C=CCNCC=C		50.5 µM (active)
C=C(C)C1CC=C(C)C(OC(C)=O)C1 (centres undefined)		81.5 µM (active)
Nc1ccc(O)c([N+](=O)[O-])c1		85.7 µM (active)
CCC(=O)C1CC(C(C)C)CC=C1C (centres undefined)	inactive	
CC(C)c1cccc(C(C)C)c1N	inactive	
Nc1ccc(Cl)c(N)c1		73 µM (active)
CC1CCC(C(C)(C)S)C(=O)C1 (centres undefined)	inactive	
CCC(C)C(=O)OC (centres undefined)	inactive	
COCC(=O)O	inactive	

SMILES	outcome	AC50
CCCCCC(=O)OCC	inactive	
OCCCc1ccccc1	inactive	
CCCCOC(=O)CCC(C)=O	inactive	
CC(C)c1cc(C(C)C)cc(C(C)C)c1	inactive	
CCCCCCCCCCCCC	inactive	
O=C(O)CCCC(=O)O	inactive	
CCCC=C(C=O)CC	inactive	
C=C(C)C1CC=C(C)CC1 (centres undefined)	inactive	
C[N+](C)(C)CCCNS(=O)(=O)C(F)(F)C(F)(F)C(F)(F)C(F)(F)C(F)(F)C(F)(F)C(F)(F)C(F)(F)F		111 µM (active)
Nc1cccc(N)n1	inactive	
CCCCCCCCC(CO)CCCCCC (centres undefined)		33.9 µM (active)
CC/C=C\C/C=C\C/C=C\CCCCCCCC(=O)OC	inactive	
O=C1CCCN1C1CCCCC1	inactive	
Fc1ccc(Br)cc1	inactive	
[Cl][Sc]([Cl])[Cl]	inactive	
CCCCc1ccc(Cl)cc1	inactive	
CCCCCCCOC(=O)c1ccc(O)cc1		24.1 µM (active)
